Among the test systems are DU-145 prostate; K-562 leukemia; MALME-3M melanoma; MDA-MB-231 breast; RXF 393 renal; SF-268 CNS; SF-295 CNS; SF-539 CNS; UACC-257 melanoma; M14 melanoma; HCT-15 colon; HT29 colon; SNB-19 CNS; U251 CNS; PC-3 prostate; SK-MEL-5 melanoma; UACC-62 melanoma; LOX IMVI melanoma; SK-MEL-28 melanoma; SNB-75 CNS.
Test in all cases: NCI-60 one-dose screen, 48 h (100 = growth as untreated, 0 = no growth, -100 = all killed)
Conditions in all cases: 10 µM unless noted

About 83,000 compounds went through this panel and 20% of them were active in at least one assay; those are over-represented in the sample as a whole.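 Single-dose data. Exposure time 48 hours. Values below 10 considered active.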 Values without a mark were called inactive. Active and inactive are the calls of the source.

In PubChem BioAssay (NCI) one finds growth data, which are given here for eight molecules.

As for `COc1ccc2c(c1)c(-c1nc(-c3c[nH]c4ccncc34)cs1)cn2C`, the growth is -68% (active) in the assay on DU-145 prostate; -60.8% (active) in the assay with K-562 leukemia; -92.9% (active) in the assay with MALME-3M melanoma; -81.8% (active) in the assay on MDA-MB-231 breast; -83.8% (active) with RXF 393 renal; -78.7% (active) in the assay with SF-268 CNS. Further, the growth in the assay with SF-295 CNS is -76.1% (active); with SF-539 CNS, -96.9% (active); in the assay on UACC-257 melanoma it was -79% (active); in the assay on M14 melanoma, -84% (active); with HCT-15 colon, -54.2% (active); with HT29 colon it was -72.1% (active). Further, the growth in the assay with SNB-19 CNS was -58.9% (active); in the assay on U251 CNS it was -91.9% (active); in the assay on PC-3 prostate it was -81.1% (active); with SK-MEL-5 melanoma it was -97.4% (active); with UACC-62 melanoma it was -75.8% (active); in the assay with LOX IMVI melanoma it was -93.3% (active). For the same molecule, the growth with SK-MEL-28 melanoma was -95.7% (active).

`CCC(C)(C)C(=O)O[C@H]1C[C@@H](C)C=C2C=C[C@H](C)[C@H](CC[C@@H]3CC(SCCN)CC(=O)O3)[C@H]21` (stereo partly specified): the growth was 98.7% in the assay with DU-145 prostate; 51.2% in the assay on K-562 leukemia; 86.2% with MALME-3M melanoma; 88.7% with MDA-MB-231 breast; 86.8% in the assay on RXF 393 renal; 96.3% in the assay with SF-268 CNS. Moreover, the growth is 106% in the assay with SF-295 CNS; 76.2% with SF-539 CNS; 78% in the assay with UACC-257 melanoma; 60.1% in the assay on M14 melanoma; 100% in the assay on HCT-15 colon; 75% in the assay with HT29 colon. For the same molecule, the growth in the assay on SNB-75 CNS was 95.5%; with SNB-19 CNS, 93%; with PC-3 prostate, 44.3%; in the assay with SK-MEL-5 melanoma, 89.4%; in the assay with LOX IMVI melanoma, 75.8%; in the assay with SK-MEL-28 melanoma, 102%.

As for `CCOC(=O)n1ccn(C)c1=S`, the growth is 112% in the assay on DU-145 prostate; 103% in the assay on K-562 leukemia; 102% with MALME-3M melanoma; 117% in the assay with MDA-MB-231 breast; 115% with RXF 393 renal; 106% with SF-268 CNS. Besides, the growth with SF-295 CNS is 92%; in the assay with SF-539 CNS, 95.7%; with UACC-257 melanoma, 97.3%; in the assay with M14 melanoma it was 97%; in the assay with HCT-15 colon, 104%; in the assay with HT29 colon, 96.2%. Also, the growth was 110% in the assay on SNB-19 CNS; 100% in the assay on U251 CNS; 91% in the assay with PC-3 prostate; 109% in the assay with SK-MEL-5 melanoma; 108% in the assay on UACC-62 melanoma; 105% in the assay with LOX IMVI melanoma. In the assay on SK-MEL-28 melanoma, the growth was 108%.

Take `CCCc1c(OC(=O)c2ccccc2)nc2[nH]c(=O)sc2c1C`: the growth with DU-145 prostate was 106%; in the assay with K-562 leukemia it was 112%; with MALME-3M melanoma, 95.1%; in the assay with MDA-MB-231 breast it was 104%; in the assay with RXF 393 renal, 101%; with SF-268 CNS it was 97.1%. The growth in the assay on SF-295 CNS was 102%; in the assay with SF-539 CNS, 99%; in the assay on UACC-257 melanoma it was 98.5%; in the assay with M14 melanoma, 99.4%; with HCT-15 colon it was 98.3%; in the assay on HT29 colon it was 104%. Further, the growth in the assay on SNB-19 CNS was 96%; in the assay with U251 CNS it was 97.7%; with PC-3 prostate, 97.2%; in the assay on SK-MEL-5 melanoma, 98%; with UACC-62 melanoma, 88.8%; in the assay with LOX IMVI melanoma, 98.3%. Besides, the growth in the assay with SK-MEL-28 melanoma was 104%.

Take `O=C(Nc1ccc(Oc2cccc(Cl)c2)c(Cl)c1)c1cccnc1`: the growth in the assay with DU-145 prostate is 16.1%; in the assay on K-562 leukemia it was 11.1%; in the assay on MALME-3M melanoma it was 50.1%; in the assay with MDA-MB-231 breast, 59%; with RXF 393 renal, -0.145% (active); in the assay with SF-268 CNS, 53.4%. Further, the growth in the assay on SF-295 CNS is 41.4%; in the assay on SF-539 CNS, -8.37% (active); in the assay with UACC-257 melanoma, 64.2%; in the assay on M14 melanoma, 21.8%; in the assay with HCT-15 colon, 36.8%; in the assay with HT29 colon, 8.57% (active). The growth in the assay with SNB-75 CNS was -23.2% (active); with SNB-19 CNS it was 41.3%; in the assay on PC-3 prostate it was 14.9%; in the assay with SK-MEL-5 melanoma, 14.5%; with UACC-62 melanoma it was 37.6%; in the assay with LOX IMVI melanoma it was 51.7%. The growth in the assay with SK-MEL-28 melanoma is 63.8%.

With `CCN(CC)c1ccc(\C=N/N=C(N)/C(N)=N\N=C/c2ccc(N(CC)CC)cc2)cc1`, the growth is 110% with DU-145 prostate; 99.3% in the assay with K-562 leukemia; 93.9% in the assay on MALME-3M melanoma; 112% in the assay on MDA-MB-231 breast; 109% in the assay on RXF 393 renal; 105% in the assay with SF-268 CNS. For the same molecule, the growth was 98.9% in the assay with SF-295 CNS; 107% with SF-539 CNS; 104% in the assay with UACC-257 melanoma; 110% in the assay on M14 melanoma; 92.4% with HCT-15 colon; 99.2% in the assay with HT29 colon. For the same molecule, the growth in the assay with SNB-19 CNS was 113%; in the assay on U251 CNS it was 97.9%; with PC-3 prostate, 97.1%; in the assay on SK-MEL-5 melanoma it was 97.1%; with UACC-62 melanoma, 104%; in the assay on LOX IMVI melanoma, 101%. Besides, the growth with SK-MEL-28 melanoma was 105%.

Consider `COc1ccc(-c2nc3c(ncc4ccc(=O)[nH]c43)s2)cc1`, for which the growth with DU-145 prostate was 67.7%; in the assay with K-562 leukemia, 93.3%; in the assay on MALME-3M melanoma it was 93.9%; in the assay on MDA-MB-231 breast it was 81.5%; in the assay on RXF 393 renal, 88.5%; with SF-268 CNS, 76.6%. Further, the growth in the assay with SF-295 CNS was 88.1%; in the assay with SF-539 CNS, 84%; with UACC-257 melanoma it was 118%; in the assay with M14 melanoma it was 74.7%; with HCT-15 colon, 73.6%; in the assay with HT29 colon it was 81.1%. Moreover, the growth with SNB-19 CNS is 105%; with U251 CNS it was 81.6%; in the assay with PC-3 prostate it was 83.4%; in the assay on SK-MEL-5 melanoma, 74.3%; in the assay on UACC-62 melanoma, 88.1%; with LOX IMVI melanoma, 52%. In the assay with SK-MEL-28 melanoma, the growth was 87.6%.

Regarding `COc1ccc(C(=O)C/C(=C\c2ccc(Cl)cc2)C(=O)NCc2ccccc2)cc1`, the growth in the assay with DU-145 prostate was 103%; in the assay with K-562 leukemia, 62.4%; with MALME-3M melanoma it was 79.8%; in the assay on MDA-MB-231 breast, 81.3%; in the assay on RXF 393 renal, 91.6%; in the assay on SF-268 CNS, 86.3%. For the same molecule, the growth is 101% in the assay with SF-295 CNS; 94.4% in the assay with SF-539 CNS; 70.7% in the assay with UACC-257 melanoma; 94.8% in the assay on M14 melanoma; 47% in the assay with HCT-15 colon; 82.1% in the assay on HT29 colon. The growth in the assay on SNB-75 CNS is 100%; in the assay with SNB-19 CNS it was 85.5%; in the assay with PC-3 prostate, 56.4%; in the assay on SK-MEL-5 melanoma it was 93.4%; with UACC-62 melanoma it was 67.3%; with LOX IMVI melanoma, 77.9%. The growth in the assay with SK-MEL-28 melanoma is 91.2%.
